From PubChem BioAssay AID1942 (Johns Hopkins Ion Channel Center, 2009)
Hit rate of the full screen: of about 2,400 compounds, about 580 (24%) were called active.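 How the source made its calls: active means activity change at or above the mean plus 3 SD of buffer wells without dofetilide, per plate; inactive means the rest.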 Only a sample is shown.

Target: Potassium voltage-gated channel subfamily KQT member 2 (Rattus norvegicus) (UniProt O88943)
Assay: KCNQ2 potentiation in CHO cells – cell-based, FluxOR thallium flux, counter-screen for hERG block protector project, confirmation (AID 1942);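 further: normalized value minus buffer-control mean plus three SD of buffer wells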
Conditions: FluxOR thallium flux fluorescence, at 10 µM, stronger effect = higher value

Sequence of Potassium voltage-gated channel subfamily KQT member 2 (Rattus norvegicus) (O88943 whole entry, looked up): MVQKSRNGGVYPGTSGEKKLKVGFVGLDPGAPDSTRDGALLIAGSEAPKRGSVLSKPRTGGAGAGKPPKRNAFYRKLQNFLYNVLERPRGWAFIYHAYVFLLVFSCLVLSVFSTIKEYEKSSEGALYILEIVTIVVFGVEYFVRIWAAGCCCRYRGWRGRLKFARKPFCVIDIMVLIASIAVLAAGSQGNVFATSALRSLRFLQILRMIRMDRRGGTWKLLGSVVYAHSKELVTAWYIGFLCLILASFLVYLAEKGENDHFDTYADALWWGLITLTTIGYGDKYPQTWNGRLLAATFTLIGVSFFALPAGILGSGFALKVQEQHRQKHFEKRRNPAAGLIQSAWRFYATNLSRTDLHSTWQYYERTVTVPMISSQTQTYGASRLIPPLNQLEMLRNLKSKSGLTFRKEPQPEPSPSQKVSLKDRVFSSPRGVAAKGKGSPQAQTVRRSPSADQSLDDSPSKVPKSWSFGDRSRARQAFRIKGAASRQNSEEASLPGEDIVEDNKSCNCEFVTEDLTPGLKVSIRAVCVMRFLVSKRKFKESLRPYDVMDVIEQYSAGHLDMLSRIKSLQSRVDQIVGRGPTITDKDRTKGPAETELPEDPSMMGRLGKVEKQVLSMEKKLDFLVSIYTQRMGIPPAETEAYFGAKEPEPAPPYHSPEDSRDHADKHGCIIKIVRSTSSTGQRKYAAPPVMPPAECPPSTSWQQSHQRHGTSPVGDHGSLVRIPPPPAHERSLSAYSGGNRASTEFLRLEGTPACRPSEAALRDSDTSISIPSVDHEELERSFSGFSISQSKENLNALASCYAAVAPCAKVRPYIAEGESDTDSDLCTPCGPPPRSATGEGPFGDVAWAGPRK

Structure (SMILES) | activity change, less the hit threshold
CCC(=O)N1CCN(c2nc(CC)nc3sc4c(c23)CCCC4)CC1 | -43.7% (inactive)
Cn1nnnc1SCC(=O)NC1CCCc2ccccc21 (stereo unspecified) | -30.8% (inactive)
O=C(c1ccc(C(F)(F)F)cc1)C1CCCN(C(=O)CCc2ccncc2)C1 (stereo unspecified) | -24.8% (inactive)
CC(C)(C)c1ccc(C(=O)NC(=S)Nc2nc3c(s2)CCCC3)cc1 | 10% (active)
CCCCNC(=O)COC(=O)c1ccc(NC(C)=O)cc1 | -20.3% (inactive)
O=C(NC(=S)Nc1ccc(N2CCCCC2)cc1)c1cccs1 | -9.5% (inactive)
Cc1ccc(O)c(Sc2cc(C)ccc2O)c1 | 2% (active)
Fc1ccc(-n2cc(-c3ccccc3)c3c(=S)nc[nH]c32)cc1 | -9.7% (inactive)
O=C(NC(=S)Nc1ccccc1Cl)c1ccco1 | 10.4% (active)
CCOc1ccc2[nH]c(=O)c(CN(Cc3ccc(C)cc3)C(=O)N3CCCC3)cc2c1 | -12.4% (inactive)
Cc1cc(=O)[nH]c(SCC(=O)NC2CCCCC2)n1 | -14.4% (inactive)
CSc1nc(-c2ccco2)cc(C(F)(F)F)c1C#N | -9.1% (inactive)
CN(Cc1ccccc1)C(=O)CCc1ccccc1 | -22.5% (inactive)
Cc1ccc(NC(=O)CSc2nnc(C3CC3)n2CC2CCCO2)c(C)c1 (stereo unspecified) | -18.6% (inactive)
O=C(O)CCCCCNc1nc(=S)[nH]c2ccccc12 | -0.8% (inactive)
CCOC(=O)C1=C(O)/C(=C/c2ccc(OCC(=O)O)c(OC)c2)SC1=Nc1ccc(OCC)cc1 | -27.2% (inactive)
CC(=O)NCCC(=O)N(C)CC1CCN(CCc2cccc(C(F)(F)F)c2)CC1 | -13.4% (inactive)
Cc1nnc(NC(=O)CN2CCN(Cc3ccc(F)cc3Cl)CC2)s1 | -27.8% (inactive)
CCCCNC(=S)NC(=O)c1ccc([N+](=O)[O-])cc1 | 22.9% (active)
CCCCOC(=O)c1ccc(NC(=S)NC(=O)c2c(Cl)cnn2C)cc1 | -10% (inactive)
O=C(COC(=O)c1cc[n+]([O-])cc1)Nc1cc([N+](=O)[O-])ccc1Cl | -11.7% (inactive)
CCC(C)(C)C1CCc2c(sc(NC(=O)c3ccccc3C(=O)O)c2C#N)C1 (stereo unspecified) | 38.4% (active)
CN(c1cccc(NS(=O)(=O)c2cccc([N+](=O)[O-])c2)c1)S(C)(=O)=O | -9.2% (inactive)
Cc1c(OC(C(=O)O)c2ccccc2)ccc2c(-c3ccccc3)cc(=O)oc12 (stereo unspecified) | -7% (inactive)
COC(=O)CSc1nc2c(c(-c3ccc(C)o3)c1C#N)CCCC2 | 7.4% (active)
CC(Nc1ccc(F)cc1)=[N+](C)CCNS(=O)(=O)c1ccc(Cl)cc1 | -10.9% (inactive)
